Assay outcomes as filed in PubChem BioAssay.
DAX1 inh-1 – inhibitors of human orphan nuclear receptor DAX1 (NR0B1) | AID 504766 | hit rate 0.99% among 340,000 | HEK293 Gal4-DAX1 luciferase reporter, luminescence | inhibition, % at 6.75 µM | P51843;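 active means inhibition above the mean over all tested compounds plus 3 SD, cut at about 4.2% in these data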;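 further: 0% = DAX1-transfected cells with DMSO and 100% = empty-vector control cells with DMSO; inhibition shows as a rise in luminescence from relieved DAX1 repression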
DAX1 inh-2 – DAX1 (NR0B1) inhibition, primary screen; HEK293T StAR-luciferase reporter, SF-1/DAX-1 repression relief; hit rate 1.1% among 370,000; inhibition, % at 6.8 µM;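 active means inhibition above the mean over all tested compounds plus 3 SD, cut at about 3.6% in these data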;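 further: 0% = DAX-1 cells with DMSO and 100% = cells lacking DAX-1 with DMSO; higher inhibition means more luminescence from relief of DAX-1 repression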
hcDAF-12 act – activates DAF-12 receptor from parasite H. contortus | HEK293 hcDAF-12 lit1-tk-luc reporter, luminescence; 0% DMSO, 100% Δ7-dafachronic acid | activation, % at 6.8 µM | hit rate 1.4% among 370,000;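 active means activation above the mean of all tested compounds plus 3 SD, cut at about 5.5% in these data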;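 further: 100% = response to 3 µM Δ7-dafachronic acid high control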
hgDAF12 agonist – agonists of H. glycines DAF-12 nuclear receptor; AID 687014; activation, % at 6.8 µM; hit rate 1.8% among 370,000; HEK293 GAL4-hgDAF12 UAS-luciferase reporter, agonist luminescence; normalized to butyrate control;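 active means activation above a cutoff set at the mean of all screened compounds plus 3 SD, cut at about 10% in these data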;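 further: 0% = DMSO wells and 100% = sodium butyrate wells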
ssDAF12 agonist – activates DAF-12 receptor from parasite S. stercoralis; HEK293 ssDAF-12/GRIP1 lit1-tk-luc reporter, luminescence; % of 3 µM dafachronic acid response; hit rate 1% among 370,000; activation, % at 6.8 µM;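 active means activation above the mean over all tested compounds plus 3 SD, cut at about 0.9% in these data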;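 further: 0% = DMSO-only wells and 100% = 3 µM delta7-dafachronic acid wells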
AHR activator – human AHR activation; P35869; AHR-responsive luciferase reporter cells, luminescence; activation, % at 5 µM; hit rate 2.5% among 320,000; AID 2796; in the data active means activation above about 47%;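 further: 0% = vehicle wells and 100% = reference agonist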
Target sequence (P35869 whole entry, looked up): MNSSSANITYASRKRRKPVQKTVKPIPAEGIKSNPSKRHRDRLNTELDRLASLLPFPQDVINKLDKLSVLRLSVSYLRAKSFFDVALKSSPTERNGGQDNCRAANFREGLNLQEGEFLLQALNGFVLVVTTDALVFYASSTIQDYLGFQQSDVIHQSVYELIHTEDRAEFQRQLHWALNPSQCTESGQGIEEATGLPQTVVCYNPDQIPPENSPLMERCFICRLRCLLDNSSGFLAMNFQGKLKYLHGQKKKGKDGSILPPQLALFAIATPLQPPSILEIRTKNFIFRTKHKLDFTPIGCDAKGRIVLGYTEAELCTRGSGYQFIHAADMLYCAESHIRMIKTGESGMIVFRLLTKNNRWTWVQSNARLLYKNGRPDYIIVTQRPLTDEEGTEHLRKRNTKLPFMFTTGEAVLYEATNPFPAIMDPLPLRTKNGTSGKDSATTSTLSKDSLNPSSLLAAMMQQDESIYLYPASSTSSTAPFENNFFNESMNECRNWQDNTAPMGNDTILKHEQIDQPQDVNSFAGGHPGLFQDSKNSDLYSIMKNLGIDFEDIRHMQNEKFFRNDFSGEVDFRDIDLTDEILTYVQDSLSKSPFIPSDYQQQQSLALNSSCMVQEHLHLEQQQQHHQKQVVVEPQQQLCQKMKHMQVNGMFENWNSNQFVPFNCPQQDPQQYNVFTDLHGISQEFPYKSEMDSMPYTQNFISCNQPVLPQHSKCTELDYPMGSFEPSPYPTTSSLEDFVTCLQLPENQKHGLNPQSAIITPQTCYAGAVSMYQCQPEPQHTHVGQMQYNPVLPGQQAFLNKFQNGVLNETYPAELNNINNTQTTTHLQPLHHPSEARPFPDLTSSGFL
hgDAF12 ag – confirmation of H. glycines DAF-12 agonists | shares compounds with hgDAF12 agonist | HEK293 GAL4-hgDAF12 luciferase reporter, agonist mode; percent of butyrate response | activation, % at 6.8 µM | hit rate 80% among 3,300;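 active means mean activation over triplicate wells above the hit cutoff derived from the earlier primary screen, cut at about 11% in these data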;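 further: 0% = DMSO low control and 100% = 2 mM sodium butyrate high control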
LXRb DAF12 ctr – counter-screen for DAF-12 agonists: agonists of human LXR-beta; HEK293 Gal4-LXR luciferase reporter, 24 h; 3,300 tested, under 10 active; activation, % at 6.8 µM; AID 743051; shares compounds with hgDAF12 agonist;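 active means mean activation of the triplicate above a set limit carried over from the primary screen, none filed active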
* = called active by the depositor. Only some compounds are listed: those with a hit (about 5.7% of all), similar ones and a draw of the others.

What do the screens show for `O=C(Nc1ccc(N2CCOCC2)c(Cl)c1)c1cccc(F)c1`?
DAX1 inh-1: 0.6; DAX1 inh-2: 1.9; hcDAF-12 act: 4.1; hgDAF12 agonist: 14.3*; ssDAF12 agonist: 0.4; AHR activator: 7.5; hgDAF12 ag: 16.0*; LXRb DAF12 ctr: 0.6

Results for O=C(Nc1ccc(-c2nc3ccccc3[nH]2)cc1)c1ccc2c(c1)OCO2 ?
DAX1 inh-1: -1.3; DAX1 inh-2: 0.0; hcDAF-12 act: -1.6; hgDAF12 agonist: -6.0; ssDAF12 agonist: -2.3; AHR activator: 16.8

What do the screens show for `Cn1cc([C@]2(O)C(=O)Nc3c(F)cccc32)c2ccccc21`?
DAX1 inh-2: 0.2; hcDAF-12 act: 1.8; hgDAF12 agonist: -2.1; ssDAF12 agonist: 0.3

What do the screens show for `O=C(Nc1ccc(F)c(Cl)c1)c1cc(C2CCCN(C(=O)C3CC3)C2)on1` (configuration not stated)?
DAX1 inh-2: 4.4*; hcDAF-12 act: 1.1; hgDAF12 agonist: 14.7*; ssDAF12 agonist: -0.1; hgDAF12 ag: 8.3; LXRb DAF12 ctr: 0.7

Results for Cc1ccc(C(=O)O/N=C(\N)c2ccc(Br)cc2)cc1C ?
DAX1 inh-1: -0.4; DAX1 inh-2: 0.2; hcDAF-12 act: 2.1; hgDAF12 agonist: 4.8; ssDAF12 agonist: -0.9; AHR activator: 33.0

How did O=C(Cn1nnc(-c2cccs2)n1)NCc1cccs1 do in these assays?
DAX1 inh-1: 1.1; DAX1 inh-2: -1.2; hcDAF-12 act: -0.6; hgDAF12 agonist: 0.4; ssDAF12 agonist: -0.9; AHR activator: -0.7

What do the screens show for `C=CCNc1ncnc2c1cnn2-c1cccc(C)c1`?
DAX1 inh-1: 1.7; DAX1 inh-2: 6.3*; hcDAF-12 act: 2.1; hgDAF12 agonist: 17.2*; ssDAF12 agonist: -0.6; AHR activator: -7.0; hgDAF12 ag: 16.1*; LXRb DAF12 ctr: 0.8

What do the screens show for `Cc1ccc(NC(=O)c2cc(-c3cccc(O)c3)on2)cc1C`?
DAX1 inh-1: 1.8; DAX1 inh-2: 3.0; hcDAF-12 act: 0.9; hgDAF12 agonist: 14.4*; ssDAF12 agonist: 1.0*; AHR activator: 3.8; hgDAF12 ag: 14.1*; LXRb DAF12 ctr: 0.4

How did Cc1ccc(-c2nc3ccc(Cl)cn3c2Cc2ccccc2C(F)(F)F)cc1 do in these assays?
DAX1 inh-2: 3.0; hcDAF-12 act: 2.7; hgDAF12 agonist: 10.1; ssDAF12 agonist: 0.1

Results for C=CCOc1ccc(CN(C)C(=O)c2ccc(CNS(=O)(=O)c3ccc(C)c(C)c3)cc2)cc1 ?
DAX1 inh-1: -1.0; DAX1 inh-2: -4.8; hcDAF-12 act: -4.0; hgDAF12 agonist: -6.7; ssDAF12 agonist: -1.7; AHR activator: -0.7

Results for Nc1ccc(-c2nc3ncccc3o2)c(Cl)c1 ?
DAX1 inh-1: 5.6*; DAX1 inh-2: 3.0; hcDAF-12 act: 6.0*; hgDAF12 agonist: 18.1*; ssDAF12 agonist: 0.0; AHR activator: 2.0; hgDAF12 ag: 15.6*; LXRb DAF12 ctr: 0.8

What do the screens show for `Cc1cccc(Cc2nnc(CCC(=O)N3CCCCC3c3nccs3)o2)c1` (configuration not stated)?
DAX1 inh-1: -0.4; DAX1 inh-2: 0.3; hcDAF-12 act: -0.5; hgDAF12 agonist: -0.6; ssDAF12 agonist: -0.8; AHR activator: 3.3

What do the screens show for `O=C(CSc1nc2ccccc2s1)NCCOc1ccccc1`?
DAX1 inh-1: 2.9; DAX1 inh-2: 0.3; hcDAF-12 act: 0.3; hgDAF12 agonist: 3.7; ssDAF12 agonist: -0.1; AHR activator: 35.7

Results for COc1ccc(NC(=O)CSc2nc(N)c3cc4c(nc3n2)CCCC4)cc1 ?
DAX1 inh-1: -0.6; DAX1 inh-2: -0.6; hcDAF-12 act: -0.6; hgDAF12 agonist: 17.6*; ssDAF12 agonist: -1.4; AHR activator: 13.7; hgDAF12 ag: 5.1; LXRb DAF12 ctr: 0.3

What do the screens show for `C=CCN1C(=O)[C@@H](CC(=O)N2CCSCC2)[C@]2(C(=O)OC)CCCCC=C12`?
DAX1 inh-2: 0.4; hcDAF-12 act: 0.8; hgDAF12 agonist: 17.4*; ssDAF12 agonist: -1.6; hgDAF12 ag: -0.1; LXRb DAF12 ctr: 0.0

How did CSc1cccc(NC(=O)/C=C/c2cccc(Cl)c2)c1 do in these assays?
DAX1 inh-1: 1.2; DAX1 inh-2: 2.2; hcDAF-12 act: 1.9; hgDAF12 agonist: 8.4; ssDAF12 agonist: -1.2; AHR activator: -5.7

Results for COc1ccc(CCNC(=O)c2cc(-c3ccco3)on2)cc1OC ?
DAX1 inh-1: -1.6; DAX1 inh-2: -1.8; hcDAF-12 act: -2.0; hgDAF12 agonist: 13.9*; ssDAF12 agonist: -1.9; AHR activator: 4.1; hgDAF12 ag: 11.3*; LXRb DAF12 ctr: -0.1

What do the screens show for `CC1=C/C(=N\NC(=O)c2cccs2)CC(C)(C)C1`?
DAX1 inh-1: -0.1; DAX1 inh-2: 1.0; hcDAF-12 act: 4.2; hgDAF12 agonist: 16.6*; ssDAF12 agonist: -0.4; AHR activator: 7.7; hgDAF12 ag: 1.3; LXRb DAF12 ctr: 0.0

Results for O=C(Nc1ccc(N2CCOCC2)cc1)c1nc2ccccc2s1 ?
DAX1 inh-1: 1.5; DAX1 inh-2: 4.3*; hcDAF-12 act: 4.3; hgDAF12 agonist: 17.7*; ssDAF12 agonist: -0.1; AHR activator: 6.7; hgDAF12 ag: 15.1*; LXRb DAF12 ctr: 1.0

How did CCOC(=O)c1cc2[nH]c3ccccc3c2[n+](-c2ccc([N+](=O)[O-])cc2)c1N do in these assays?
DAX1 inh-1: 0.4; DAX1 inh-2: -0.3; hcDAF-12 act: 1.2; hgDAF12 agonist: 1.3; ssDAF12 agonist: -1.1; AHR activator: 8.1

How did CC(=O)N1CCc2cc(N=NC3=C(O)CC(C)(C)CC3=O)ccc21 do in these assays?
DAX1 inh-1: 3.2; DAX1 inh-2: 3.9*; hcDAF-12 act: 2.5; hgDAF12 agonist: 14.9*; ssDAF12 agonist: -0.2; AHR activator: 0.1; hgDAF12 ag: 16.9*; LXRb DAF12 ctr: 1.0

What do the screens show for `O=[N+]([O-])c1cccnc1NCCNc1ncc(C(F)(F)F)cc1Cl`?
DAX1 inh-1: 2.6; DAX1 inh-2: 1.7; hcDAF-12 act: 1.6; hgDAF12 agonist: 14.2*; ssDAF12 agonist: -0.5; AHR activator: 1.2; hgDAF12 ag: 14.8*; LXRb DAF12 ctr: 0.4

Results for COc1ccc(C=NNC(=O)c2ccncc2)cc1 ?
DAX1 inh-2: 0.7; hcDAF-12 act: 0.1; hgDAF12 agonist: 3.0; ssDAF12 agonist: -1.0

How did CN1CCN(c2ccc(-c3cc(NC=O)c4ncc(-c5ccc(F)cc5)n4c3)cc2)CC1 do in these assays?
DAX1 inh-2: 0.6; hcDAF-12 act: 0.1; hgDAF12 agonist: 17.4*; ssDAF12 agonist: 0.4; hgDAF12 ag: 8.3; LXRb DAF12 ctr: 0.2

How did Cc1c(/C=N\NC(=O)c2cccc(F)c2)cnn1C do in these assays?
DAX1 inh-1: 3.6; DAX1 inh-2: 0.8; hcDAF-12 act: 3.6; hgDAF12 agonist: 15.3*; ssDAF12 agonist: -0.8; AHR activator: 5.8; hgDAF12 ag: 4.0; LXRb DAF12 ctr: 0.1
